High-throughput results deposited in PubChem BioAssay by National Center for Advancing Translational Sciences (NCATS).
Hits are enriched below; roughly 15% of the tested compounds scored in any of these assays.
ELG1 repair inh – ELG1-dependent DNA repair inhibition; HEK293T ELG1-luciferase reporter, luminescence, 16 h; DNA damage induced by 5-fluorouridine; AID 504467; Potency, µM (doses to about 46.1 µM), for inactives: at the top dose activity change, negative = inhibition, most hits filed as inhibitors; 330,000 tested, 2.3% active; note: nearly all actives have a fitted effect of over 55% in size
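In this reporter screen, reduction of luminescence relative to DMSO vehicle indicated activity. Compounds and 5-fluorouridine were added together to 2,000 cells per well, incubated for 16 hr at 37 °C, then developed with ONE-Glo.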
ALOX12 inh – ALOX12 (human) lipoxygenase inhibition. 580,000 tested, 1.1% active. P18054. Potency, µM (doses to about 108 µM), for the others: at the highest dose activity change, negative = inhibition, most hits filed as inhibitors. purified 12hLO, xylenol orange hydroperoxide absorbance
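Purified human 12hLO at 150 nM in 25 mM Hepes, 0.01% Triton X-100, pH 7.0, preincubated 15 min at room temperature with compound. Reaction started with 40 uM arachidonic acid, 30 min at room temperature. Hydroperoxide measured by Fe-xylenol orange, 573/405 nm absorbance ratio.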
DT40 TDP1 no CPT – qHTS for Inhibitors of human tyrosyl-DNA phosphodiesterase 1 (TDP1): qHTS in cells in absence of CPT | DT40 Tdp1-/- hTDP1 cells, no CPT, ATP luminescence, 48 h | Potency, µM (top dose mostly 46.2 µM), without a hit: at the top dose activity change, negative = growth inhibition, usual class: inhibitors | 420,000 tested, 15% active | AID 686978, 2013; note: nearly all actives have a fitted effect of over 55% in size
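No-CPT arm: Tdp1-/-;hTDP1 DT40 cells (400/well) plus compounds, incubated ≥48 hr at 37 °C. Readout CellTiter-Glo luminescence.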
Gal4-VP16 FLuc – counter-screen for ROR gamma inhibitors: Gal4-VP16 reporter; Drosophila S2 Gal4-VP16 UAS-luciferase, luminescence, 20 h; Potency, µM (doses to about 53.6 µM), for the others: top-dose activity, negative = inhibition, hits mostly inhibitors; 310,000 tested, 3.5% active; AID 2546;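 note: Gal4-VP16 expression switched on by copper sulfate through the metallothionein promoter; nearly all actives have a fitted effect of over 50% in size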
TDP1 cell CPT – growth inhibition of DT40 Tdp1-/-;hTDP1 cells with camptothecin (screen for TDP1 inhibitors) | chicken DT40 Tdp1-/-;hTDP1 cells + 20 nM CPT, ATP luminescence, 48 h | Potency, µM (titrated, usually from 46.2 µM), for inactives: at the top dose activity change, negative = growth inhibition, hits mostly inhibitors | 420,000 tested, 12% active; note: nearly all actives have a fitted effect of over 55% in size
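Cell growth measured by CellTiter-Glo luminescence after a minimum 48 h, 37 C compound exposure with 20 nM CPT in Tdp1-knockout DT40 cells stably expressing hTDP1, seeded 400/well; qHTS titration format.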
RORg inh – ROR gamma (mouse) transcription inhibition; 310,000 tested, 5.4% active; Potency, µM (series often up to 53.6 µM), without a hit: at the highest dose activity change, negative = inhibition, most hits filed as inhibitors; Drosophila S2 Gal4-RORgamma UAS-luciferase reporter, 20 h; AID 2551; P51450; note: nearly all actives have a fitted effect of over 60% in size
Target sequence (P51450 whole entry, looked up, the tested form may be a part): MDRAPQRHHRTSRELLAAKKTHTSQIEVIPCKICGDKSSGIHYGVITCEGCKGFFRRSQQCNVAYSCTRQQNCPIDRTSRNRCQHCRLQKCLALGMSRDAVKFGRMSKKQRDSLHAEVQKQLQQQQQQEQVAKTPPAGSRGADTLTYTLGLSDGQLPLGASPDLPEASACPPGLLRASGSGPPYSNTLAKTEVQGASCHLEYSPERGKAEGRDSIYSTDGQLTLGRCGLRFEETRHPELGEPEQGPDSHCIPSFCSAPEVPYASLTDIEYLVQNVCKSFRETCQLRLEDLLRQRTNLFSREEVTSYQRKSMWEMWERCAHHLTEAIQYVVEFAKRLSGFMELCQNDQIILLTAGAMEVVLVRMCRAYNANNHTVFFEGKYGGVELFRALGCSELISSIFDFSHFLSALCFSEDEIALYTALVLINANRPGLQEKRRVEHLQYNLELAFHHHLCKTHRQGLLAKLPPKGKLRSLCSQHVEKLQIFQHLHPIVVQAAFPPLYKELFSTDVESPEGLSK
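Drosophila S2 cells stably expressing Gal4-DBD/mouse RORγ fusion under metallothionein promoter plus UAS-luciferase; compound 1 h, then 700 uM CuSO4 induction for 20 h at ambient temperature; inhibition read as reduced luminescence.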
Numbers without * were called inactive; ? = inconclusive; . = not tested or not shown; [ ] = remark or other dose. Calls come from the whole dose curve; as a rule, active = well fitted curve in the direction sought with a large enough effect; inconclusive = small, poorly fitted or top-dose-only effect, or another doubt; inactive = no such curve, though single readings can be large; an effect the other way counts as inactive or inconclusive. % is set by controls: 0 for no effect and ±100 for the full control effect; potency is the fitted concentration of half-maximal effect.

SMILES | ELG1 repair inh | ALOX12 inh | DT40 TDP1 no CPT | Gal4-VP16 FLuc | TDP1 cell CPT | RORg inh
N#Cc1ccc(Cn2c(=O)n(CCC(=O)NCCc3ccc(Cl)cc3)c(=O)c3sccc32)cc1 | . | -11% | . | . | . | .
CC(=O)NCCCNC(=O)c1cc(-c2ccccc2)nc2ccccc12 | . | 10% | . | . | . | .
CN(c1ccccc1)S(=O)(=O)c1cccc(NC(=O)COc2cccc([N+](=O)[O-])c2)c1 | -28% | 0% | 23µM* | . | ? | .
CCc1nnc(NC(=O)c2nc(S(=O)(=O)Cc3ccccc3)ncc2Cl)s1 | ? | -6% | 18µM* | 8.9µM* | 18µM* | 11µM*
S=c1[nH]nc(C2CCCCC2)n1/N=C/c1ccccc1 | 14% | 0% | 3% | ? | -7% | 8.9µM*
CCCCOC(=O)COc1ccc2c(=O)c(Oc3ccccc3Br)coc2c1 | . | 3% | . | . | . | .
Cc1ccc(S(=O)(=O)c2nnn3c2nc(NCc2ccc(F)cc2)c2ccccc23)cc1 | . | -20% | . | . | . | .
CN(C)c1ccc(/C=C2\Cc3ccccc3C2=O)cc1 | . | . | 3.5µM* | . | ? | .
CN1/C(=C\C=Nc2cc(S(=O)(=O)N3CCOCC3)ccc2N2CCOCC2)C(C)(C)c2ccccc21 | -14% | ? | 21µM* | -8% | ? | ?
COc1ccccc1-c1nnc(SCC(=O)NC(C)c2ccc3c(c2)CCCC3)o1 (stereo not given) | . | 2% | . | . | . | .
Cc1cc(C)nc(N/N=C/c2ccccc2OCc2ccc(Cl)cc2)n1 | ? | 2% | ? | ? | 16µM* | 10µM*
O=C(NC1CCCCC1)C(c1ccc(C(F)(F)F)cc1)n1c(=O)c(-c2ccco2)nc2ccccc21 (stereo not given) | . | ? | ? | . | 1.6µM* | .
Cc1ccccc1NC(=O)c1cccc(C(F)(F)F)c1 | 5% | -13% | -23% | -1% | -28% | 8%
CC(C)NC(=O)N[C@H]1C[C@H]2C(=O)NC[C@@H](CCC(=O)N3CCN(C)CC3)N2C1 | . | 13%[176 µM] | . | . | . | .
Cc1nccn1CC(O)COc1ccc(Cl)cc1Cl (stereo not given) | -3% | 8% | 15µM* | -4% | ? | 12%
Cc1cccc(C(O)(C(=O)NNc2ccc3ccccc3n2)c2cccc(C)c2)c1 | -2% | -14% | 6.5µM* | 13µM* | 6.5µM* | 10µM*
O=C(/C=C/c1cccc(O)c1)c1ccsc1 | . | -27% | . | . | . | .
CCOc1ccc(OCCSc2nc(C)cc(=O)[nH]2)cc1 | ? | 7% | 21µM* | ? | 12µM* | -38%
COc1ccc(OCC(=O)NNc2c3ccccc3nc3ccccc23)cc1 | ? | 3% | 21µM* | 7.1µM* | 23µM* | 0.35µM*
NC(Cc1ccccc1)C(=O)N1CCC2(CC1)CN(C(=O)c1ccc(Cl)cc1)CCO2 (stereo not given) | . | 9%[6.33 µM] | . | . | . | .
CC(NC(=O)CN1CCN(c2ccccc2F)CC1)c1ccccc1 (stereo not given) | -1% | 182% | -14% | -4% | -7% | -17%
C=C(C)Cn1c(NCCCCCC)nc2c1c(=O)[nH]c(=O)n2C | . | -46% | . | . | . | .
COc1cc(NC(=O)Cc2ccccc2)cc(OC)c1 | -22% | 0% | ? | 2% | 7% | 6%
COCc1nnc(NC(=O)Cn2ccc3ccc(Br)cc32)s1 | . | 24% | . | . | . | .
